Article PMC5540273 (PLoS ONE, 2017)

System: ULK2
Conditions: concentration: 1 μM, replicates: in singlicate; n = 1
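Also: KINOMEscan kinase panel screen.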

Row | Structure (SMILES) | %Inh [%]
1 | O=C(NOCC1CC1)c1ccc(F)c(F)c1Nc1ccc(I)cc1Cl | 0
2 | C[C@@H](Oc1cc(-n2cnc3ccc(NC(=O)NC(C)(C)C)cc32)sc1C(N)=O)c1ccccc1Cl [GSK346294] | 0
3 | Cc1nnc(-c2ccc(C)c(-c3ccc(C(=O)Nc4ccc(NS(C)(=O)=O)cc4)cc3)c2)o1 [GW702865] | 0
4 | N#Cc1ccc(-c2cc(-c3c[nH]nc3-c3ccccn3)ccn2)cc1 [GW693028] | 0
5 | O=C(Nc1n[nH]c2cc(-c3cccc(F)c3)ccc12)C1CC1 [SB-735464] | 12
6 | Cn1cc(-c2ccc3c(c2)CCN3C(=O)Cc2ccccc2Cl)c2c(N)ncnc21 [GSK2608885] | 0
7 | CC(C)Oc1ccc2c(-c3ccnc(Nc4ccc(N5CCN(C)CC5)cc4)n3)cnn2n1 [GW696155] | 99.8
8 | O=C(NCCCN1CCOCC1)c1cccc(Nc2nccc(Nc3ccc(Oc4ccccc4)cc3)n2)c1 [GW663929] | 2
9 | COc1cc2c(cc1OC[C@@H](O)CO)ncc1c3ccc(C#N)cc3[nH]c21 | 99.2
10 | CN(C1=C(c2ccccc2)C(=O)NC1=O)c1ccccc1 [SB-334860] | 8
11 | Fc1ccc(-c2nn3c(OCC(F)(F)F)cccc3c2-c2ccncc2)cc1 [GW514784] | 0
12 | O=C1NC(=O)C(N2CCc3ccccc32)=C1c1cccc(Cl)c1 [SB-408010] | 0
13 | Cl.Nc1ncnc2occ(-c3ccc(NC(=O)Nc4cc(C(F)(F)F)ccc4F)cc3)c12 [SB-707548] | 0
